# Columns and labels:
# Settings in all cases: concentration: 1 μM, replicates: in singlicate; n = 1
# EPHB3 = system: EPHB3
# EPHB4 = system: EPHB4
# EPHB6 = system: EPHB6
# ERBB2 = system: ERBB2
# ERBB3 = system: ERBB3
# ERBB4 = system: ERBB4
# ERK1 = system: T1, ERK1
# T1 construct: gene MAPK3
# ERK2 = system: T2, ERK2
# T2 construct: gene MAPK1
# ERK3 = system: T3, ERK3
# T3 construct: gene MAPK6
# ERK4 = system: T4, ERK4
# T4 construct: gene MAPK4
# ERK5 = system: T5, ERK5
# T5 construct: gene MAPK7
# ERK8 = system: T6, ERK8
# T6 construct: gene MAPK15
# ERN1 = system: ERN1
# FAK = system: T7, FAK
# T7 construct: gene PTK2
# FER = system: FER
# FES = system: FES
# FGFR1 = system: FGFR1
# FGFR2 = system: FGFR2
# FGFR3 = system: FGFR3
# FGFR4 = system: FGFR4
# 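Also: KINOMEscan kinase panel screen.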
Compound,%Inh (EPHB3),%Inh (EPHB4),%Inh (EPHB6),%Inh (ERBB2),%Inh (ERBB3),%Inh (ERBB4),%Inh (ERK1),%Inh (ERK2),%Inh (ERK3),%Inh (ERK4),%Inh (ERK5),%Inh (ERK8),%Inh (ERN1),%Inh (FAK),%Inh (FER),%Inh (FES),%Inh (FGFR1),%Inh (FGFR2),%Inh (FGFR3),%Inh (FGFR4)
COc1cc(Nc2nccc(N3CCC(NC(=O)C4COc5ccccc5O4)C3)n2)cc(OC)c1OC (stereo not shown) [GSK1379761],0%,7%,93.9%,50%,37%,30%,0%,0%,5%,15%,0%,0%,2%,0%,17%,0%,3%,30%,9%,0%
Cc1ccccc1COc1cc(-n2cnc3cc(Cl)ccc32)sc1C(N)=O [GW813349],0%,10%,17%,14%,54%,0%,1%,0%,0%,0%,0%,9%,0%,5%,0%,2%,12%,3%,0%,0%
CCc1ccc(-c2ccc3c(c2)-c2nn(C)cc2S(=O)(=O)N3C)cc1,0%,0%,12%,2%,24%,0%,3%,0%,0%,0%,5%,36%,0%,5%,6%,0%,16%,0%,0%,0%
Nc1ncnc2c1ncn2-c1ccc(Cl)cc1 [AH2635],3%,7%,10%,53%,1%,50%,0%,0%,18%,0%,0%,0%,0%,0%,26%,0%,0%,0%,8%,0%
C[C@@H]1CC[C@H](C(=O)NC2CCCCC2)CN1c1cc(-c2ccc3c(N)n[nH]c3c2)nc(N)n1 [GSK2291363],20%,21%,96.7%,21%,0%,35%,14%,25%,21%,28%,0%,1%,17%,0%,41%,0%,4%,8%,17%,12%
Nc1n[nH]c2ncc(-c3ccccc3)cc12 [SB-517081],9%,9%,39%,24%,0%,0%,3%,0%,0%,23%,0%,0%,9%,0%,0%,0%,0%,0%,2%,18%
CCC(=O)c1c(-c2ccccc2)c2cc(Cl)ccc2c(=O)n1Cc1cc(S(C)(=O)=O)n(CC(N)=O)n1,0%,0%,15%,39%,0%,0%,0%,0%,0%,0%,0%,0%,0%,0%,0%,0%,6%,9%,2%,0%
CCn1c(-c2ccoc2)nc2cnccc21 [SB-733887],17%,0%,26%,8%,14%,0%,0%,0%,12%,11%,0%,0%,0%,0%,20%,0%,0%,0%,0%,20%
COc1ccc(-c2cc3c(C)nc(N)nc3n([C@H]3CC[C@H](O)CC3)c2=O)cn1,0%,0%,4%,0%,0%,0%,0%,0%,0%,5%,0%,0%,0%,0%,0%,0%,0%,0%,0%,0%
Cc1cccc(-c2nc(Nc3ccc4c(cnn4C)c3)c3ccccc3n2)n1 [GW876731],0%,0%,13%,0%,0%,8%,0%,0%,0%,0%,1%,0%,29%,11%,9%,4%,0%,21%,4%,0%
Fc1cccc(CSc2nnc(-c3ccc4c(c3)CCO4)o2)c1,0%,0%,14%,59%,8%,0%,5%,30%,21%,0%,0%,3%,14%,0%,0%,0%,0%,0%,0%,6%
CCC(=O)c1c(-c2ccccc2)c2cc(Cl)ccc2c(=O)n1Cc1cc(S(C)(=O)=O)n(CC(F)F)n1,1%,0%,0%,0%,0%,0%,7%,11%,0%,0%,0%,6%,0%,0%,0%,0%,0%,4%,0%,0%
COc1cc(Nc2ccnc3ccc(C(F)(F)F)cc23)cc(OC)c1OC [GW577382],14%,20%,49%,16%,30%,23%,0%,5%,0%,1%,0%,0%,0%,0%,21%,2%,16%,25%,3%,11%
CCCNC(=O)Nc1ccc(Oc2ncnc3ccn(C)c23)cc1,0%,0%,5%,33%,1%,4%,0%,0%,2%,0%,3%,0%,35%,3%,0%,0%,8%,0%,0%,0%
Cn1c(=O)c(F)c(Nc2ccc(I)cc2F)c2c(=O)n(OC[C@H](O)CO)cnc21,17%,32%,0%,0%,41%,3%,0%,8%,9%,7%,24%,16%,0%,30%,10%,9%,23%,4%,0%,12%
O=C(NCc1cccs1)c1cc(C(=O)c2c(Cl)cccc2Cl)c[nH]1 [GW823670],0%,0%,0%,0%,0%,20%,0%,5%,0%,0%,0%,0%,0%,91.3%,1%,0%,0%,0%,0%,0%
O=C(Nc1ccc2c(c1)OCO2)NC1CCN(c2ccnc(NCc3ccc(F)cc3)n2)CC1 [GSK1379859],15%,0%,4%,35%,0%,43%,0%,0%,9%,3%,0%,0%,0%,0%,8%,0%,4%,0%,0%,0%
CCS(=O)c1ccc(-c2coc3ccc(-c4nnc(C)o4)cc23)cc1 (stereo not shown),0%,9%,3%,8%,3%,9%,0%,13%,0%,0%,0%,0%,16%,0%,11%,7%,9%,10%,7%,0%
COC(=O)c1c(-c2ccccc2)c2cc(Br)ccc2c(=O)n1Cc1ccc(S(C)(=O)=O)cc1,30%,18%,34%,55%,6%,13%,1%,38%,4%,3%,8%,0%,23%,6%,0%,20%,0%,10%,2%,0%
COc1ccc(Nc2nccc(N3CCC(NS(=O)(=O)c4ccc(NC(C)=O)cc4)C3)n2)cc1 (stereo not shown) [GSK1379729],35%,25%,28%,20%,18%,0%,20%,10%,6%,0%,0%,53%,0%,0%,24%,5%,8%,29%,18%,98.5%

# From paper PMC5540273 (PLoS ONE, 2017)
